SMILES strings stand for the structures. Inconclusive results are not listed. The source made the active and inactive calls. The call rests on the fitted dose curve; in most records, active means well fitted inhibition curve with a large enough effect; inconclusive means small, poorly fitted or top-dose-only effect; inactive means no such curve, though single readings can be large or run the other way.

Sequence of N-terminal Xaa-Pro-Lys N-methyltransferase 1 (Homo sapiens) (Q9BV86 whole entry, looked up): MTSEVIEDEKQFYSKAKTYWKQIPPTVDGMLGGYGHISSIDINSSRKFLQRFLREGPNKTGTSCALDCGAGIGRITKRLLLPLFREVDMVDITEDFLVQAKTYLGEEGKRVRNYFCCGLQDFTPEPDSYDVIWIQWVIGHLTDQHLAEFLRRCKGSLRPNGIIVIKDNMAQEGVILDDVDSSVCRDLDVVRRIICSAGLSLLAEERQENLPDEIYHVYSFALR

The assay deals with N-terminal Xaa-Pro-Lys N-methyltransferase 1 (Homo sapiens) (UniProt Q9BV86). In words: Orthogonal qHTS for Inhibitors of N-terminal methyltransferase 1 (NTMT1): ThioGlo Assay. To be noted: NTMT1 SAHH-coupled ThioGlo fluorescence, 30 min; series mostly up to 84.5 µM; activity, negative = inhibition: at the top concentration. Put shortly:
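ThioGlo3 (15 uM) detects the thiol product formed by SAHH (10 uM) from SAM (100 uM) turnover by 125 nM NTMT1 (all final), with compounds in concentration series. Readings at ex 340/em 450 nm at start and after 30 min at room temperature; data background-normalized.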
For `OCCn1cc(-c2cnc3nnn(Cc4ccc5ncccc5c4)c3n2)cn1`, the Potency is 17.5 µM (active).
As to `O=C(O)c1ccc(Cc2c(-c3cccc(-c4ccccc4)c3)[nH]n(-c3nc(C(=O)O)cs3)c2=O)cc1`, the “activity, negative = inhibition” value was -6.37% (inactive).
In the case of `O=C(NCCN1CCCC1)c1cc(-c2ccc(CN3CCOCC3)cc2)nc2ccc(F)cc12`, the Potency is 24.1 µM (active).
Take `FC(F)(F)c1cccc(N2CCN(C(=S)Nc3ccccn3)CC2)c1`: the Potency is 1.54 µM (active).
Still for that read-out and setting: the result for `COc1cc2c(NC3CCN(C4CCCCC4)CC3)nc(N3CCCN(C)CC3)nc2cc1OCCOCCN(C)C` reads 43.5 µM (active).
Take `NCCOc1cc(C(=O)Nc2cc(OCCN)c3ccccc3n2)nc(C(=O)Nc2cc(OCCN)c3ccccc3n2)c1`: the Potency was 19.4 µM (active).
As to `Cc1cccc(C)c1OCC(N)C(C)C` (stereo not given), the Potency was 1.54 µM (active).
As for `Cc1ccc(S(=O)(=O)Nc2cnccc2C(=O)Nc2nc(-c3cccc(C)c3)cs2)cc1`, the “activity, negative = inhibition” value was -29.8% (inactive).
Take `COc1cc2nc(N3CCCC3)nc(NC3CC3)c2cc1OC`: the “activity, negative = inhibition” value was -17% (inactive).
As to `Cc1[nH]c(/C=C2\C(=O)Nc3cc(-c4ccccc4)ccc32)c(C)c1CCC(=O)O`, the Potency is 9.87 µM (active).
In the case of `O=C(O)c1ccnc2cc(-c3nc4ccccc4n3CCN3CCCCC3)sc12`, the Potency was 55.5 µM (active).
Consider `CC(C)c1cc(CNc2nc(Nc3cc(C4CC4)[nH]n3)cc(N3CCN(C)CC3)n2)on1`, for which the Potency is 7.84 µM (active).
Take `CC[C@@H](c1ccc(F)c(F)c1)n1c(C(=O)OC)c(-c2ccno2)[nH]c1=S`: the Potency is 6.98 µM (active).
`CN(C)c1ccc(Nc2nc(N)n(C(=O)c3c(F)cccc3F)n2)cc1`: the Potency was 4.94 µM (active).
On the same count and under the same terms, the result for `O=C(Nc1ccccc1)c1ccc(Nc2nnc(-c3ccc(O)cc3)c3ccccc23)cc1` reads 27.8 µM (active); that for `Cc1ccc(NC(=O)N2CCN(c3nc(N)nc4sc(-c5cccnc5)nc34)CC2)cc1`, 24.8 µM (active).
Turning to `COc1cc2c(NC3CCN(C(C)C)CC3)nc(N3CCCN(CC4CCCCC4)CC3)nc2cc1OCCCN1CCCCC1`, the “activity, negative = inhibition” value is 198% (inactive).
Regarding `COc1cc2nc(N3CCOCC3)nc(NC(C)C)c2cc1OC`, the “activity, negative = inhibition” value was 82.2% (inactive).
As for `OCc1ccc(-c2ccc(-c3ccc(CO)s3)o2)s1`, the Potency was 19.2 µM (active).
Still for that read-out and setting: the result for `Cc1cc(N2CCOCC2)cc2[nH]c(-c3c(NC[C@@H](O)c4cccc(Cl)c4)cc[nH]c3=O)nc12` reads 13.9 µM (active).
Take `COc1cc2nc(N(C)C)nc(NC3CCN(C)CC3)c2cc1OC`: the “activity, negative = inhibition” value is 83.9% (inactive).
With `COc1ccc(C2=Nn3c(nnc3-c3ccccc3C)SC2)cc1OC`, the Potency was 34.5 µM (active).
As for `COc1cc2c(NC3CCN(C(C)C)CC3)nc(N3CCCN(CC4CCCCC4)CC3)nc2cc1OCCCN1CCCC1`, the Potency is 12.3 µM (active).
`Cc1cc2c(C(C)C)c(O)c(O)c(C=O)c2c(O)c1-c1c(C)cc2c(C(C)C)c(O)c(O)c(C=O)c2c1O`: the Potency is 38.8 µM (active).
Consider `C[N+]1(C)CCC(OC(=O)C(c2ccccc2)c2ccccc2)CC1`, for which the Potency is 2.74 µM (active).
Same read-out and setting: the value for `COc1cc2nc(N3CCN(C(=O)c4ccco4)C4CCCCC43)nc(N)c2cc1OC` (stereo not given) was 55.5 µM (active); that for `Cc1cc2c(c(=O)[nH]1)OC(C(O)CC(C)C)O2` (stereo not given) was 19.7 µM (active); that for `Nc1ncnc2c1nc(N)n2[C@@H]1O[C@H](CO)[C@@H](O)[C@H]1O` was 27.8 µM (active).
As to `COc1cc2c(NC3CCN(C4CCCCC4)CC3)nc(N3CCCN(C)CC3)nc2cc1OCCCN1CCCCC1`, the Potency is 43.5 µM (active).
On to `COc1cc2c(NC3CCN(C(C)C)CC3)nc(N3CCCCCC3)nc2cc1OCCCN1CCCC1`, for which the Potency is 38.8 µM (active).

These data come from PubChem BioAssay AID1645875 (National Center for Advancing Translational Sciences (NCATS), 2021).
